For 18 compounds, growth results are on record in PubChem BioAssay (NCI).

Among the test systems are T-47D breast; BT-549 breast; MDA-MB-435 melanoma; SW-620 colon; HCT-116 colon; HCC-2998 colon; KM12 colon; MCF7 breast.
Test in all cases: NCI-60 one-dose screen, 48 h (100 = growth as untreated, 0 = no growth, -100 = all killed)
Conditions in all cases: 10 µM unless noted

About 83,000 compounds went through this panel and 20% of them were active in at least one assay; those are over-represented in the sample as a whole.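 Cell lines were cultured in 96-well plates, exposed to a single compound concentration, and assessed for percent growth 48 hours later.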 Values without a mark were called inactive. The source made the active and inactive calls. The calls were made as follows: active = growth percent below 10; inactive = the rest.

For `COc1cc(C(=O)c2c(-c3ccccc3)oc3ccccc23)cc(OC)c1O`, the growth was 28.7% in the assay with T-47D breast; 47.4% in the assay with BT-549 breast; -30.9% (active) in the assay with MDA-MB-435 melanoma; 14.6% in the assay with SW-620 colon; 30.7% with HCT-116 colon; 78.4% in the assay on HCC-2998 colon. Moreover, the growth in the assay on KM12 colon is 27.7%.

Turning to `CCn1c2ccccc2c2cc(C(O)c3cccc4ncccc34)ccc21` (stereo not given), the growth in the assay on T-47D breast is 59%; with BT-549 breast, -8.94% (active); in the assay on MDA-MB-435 melanoma, 0.201% (active); in the assay with SW-620 colon, 26.8%; in the assay on HCT-116 colon it was 0.739% (active); in the assay on HCC-2998 colon it was -32.5% (active). Moreover, the growth with KM12 colon is 8.55% (active).

On to `COC(=O)c1c(C)nc(C)c2c1C(=O)C(Br)=C(NCCN1CCOCC1)C2=O`, for which the growth in the assay with T-47D breast is 114%; in the assay with BT-549 breast it was 101%; with MDA-MB-435 melanoma, 56.1%; with SW-620 colon it was 92.1%; with HCT-116 colon it was 67.4%; in the assay with HCC-2998 colon, 101%. For the same compound, the growth in the assay on KM12 colon was 96.9%.

Take `N#C/C(=C/C=C/c1ccccc1)S(=O)c1ccccc1` (stereo not given): the growth in the assay with T-47D breast was -20.1% (active); in the assay on BT-549 breast it was -77.9% (active); in the assay with MDA-MB-435 melanoma, -29.8% (active); with SW-620 colon, -40.4% (active); in the assay on HCT-116 colon, -89.6% (active); with HCC-2998 colon, -88.9% (active). The growth with KM12 colon is -42.4% (active).

For the compound `CN1CCN(Cc2ccc(NC(=O)c3cc(C#Cc4cnc(N)c5ncccc45)n(C)n3)cc2C(F)(F)F)CC1`, the growth was 101% in the assay on T-47D breast; 117% in the assay on BT-549 breast; 102% in the assay with MDA-MB-435 melanoma; 88.1% in the assay with SW-620 colon; 96.1% in the assay with HCT-116 colon; 128% with HCC-2998 colon. The growth with KM12 colon is 87.8%.

In the case of `O=c1c(Cc2ccc(F)cc2)cc(-c2ccccc2)nn1C/C(=N/O)c1ccccc1`, the growth is 11.8% in the assay with T-47D breast; 48.4% in the assay with BT-549 breast; 48.8% with MDA-MB-435 melanoma; 58.7% with SW-620 colon; 35.1% with HCT-116 colon; 61.3% in the assay on HCC-2998 colon. Moreover, the growth in the assay on KM12 colon is 34.7%.

`Cc1c(-c2cnc3ccc(Cl)cc3c2C(=O)O)nnn1-c1ccc(Cl)cc1`: the growth in the assay on T-47D breast was 88%; in the assay with BT-549 breast it was 82%; with MDA-MB-435 melanoma, 105%; in the assay on SW-620 colon, 112%; in the assay on HCT-116 colon it was 76.7%; in the assay on HCC-2998 colon, 102%. Also, the growth with KM12 colon was 109%.

Consider `Cc1cc([N+](=O)[O-])ccc1NC(=O)c1ccc2c(c1)nc(-c1ccccc1)n2C1CCCCC1`, for which the growth in the assay on T-47D breast is 59.8%; in the assay on BT-549 breast it was 77.1%; in the assay with MDA-MB-435 melanoma, 92.2%; with SW-620 colon it was 97.6%; in the assay with HCT-116 colon it was 65.7%; in the assay on HCC-2998 colon it was 88.3%. The growth in the assay with KM12 colon is 69.3%.

As to `COC(=O)[C@H]1Cc2c([nH]c3ccccc23)[C@H](c2ccc3c(c2)OCO3)N1`, the growth is 91.8% in the assay on T-47D breast; 99.5% in the assay on BT-549 breast; 101% in the assay with MDA-MB-435 melanoma; 102% in the assay with SW-620 colon; 97.6% in the assay on HCT-116 colon; 97.6% in the assay on HCC-2998 colon. Further, in the assay with KM12 colon, the growth is 99.3%.

Consider `C=C(C)[C@@H]1CCC[C@]2(C(=O)OC)CC[C@]3(C)[C@@H](CC[C@@H]4[C@@]5(C)CCCNC(C)(C)[C@@H]5CC[C@]43C)[C@@H]12`, for which the growth in the assay with T-47D breast was 75.9%; with BT-549 breast it was 93.9%; in the assay with MDA-MB-435 melanoma, 92.9%; in the assay on SW-620 colon, 86.7%; in the assay on HCT-116 colon, 93.3%; with HCC-2998 colon, 96.3%. For the same compound, the growth in the assay on KM12 colon was 85.8%.

`CCOc1ccc(N2C(=O)CCSC2=S)cc1`: the growth with T-47D breast was 104%; in the assay with BT-549 breast, 108%; in the assay with MDA-MB-435 melanoma, 98%; in the assay on SW-620 colon, 104%; in the assay on HCT-116 colon it was 112%; with HCC-2998 colon, 104%. Moreover, the growth in the assay on KM12 colon was 107%.

For `CC(CN)[C@@H]1CC[C@]2(CO)CC[C@]3(C)[C@H](CC[C@@H]4[C@@]5(C)CCC(NCCO)C(C)(C)[C@@H]5CC[C@]43C)[C@@H]12` (stereo not given in full), the growth with T-47D breast was 77.5%; in the assay on BT-549 breast it was 64.7%; in the assay on MDA-MB-435 melanoma it was 31%; in the assay with SW-620 colon, -60.9% (active); with MCF7 breast it was 3.04% (active); with HCT-116 colon, 6.92% (active). In addition, in the assay on KM12 colon, the growth was 32.6%.

Take `CCN1C(=O)N(CC)C2C1NN=c1s/c(=C3\C(=O)N(C)c4ccccc43)c(=O)n12` (stereo not given): the growth is 18.5% in the assay on T-47D breast; 55.8% in the assay on BT-549 breast; -34.4% (active) with MDA-MB-435 melanoma; 28.3% in the assay on SW-620 colon; 8.97% (active) with HCT-116 colon; 22.1% with HCC-2998 colon. In addition, the growth in the assay with KM12 colon was 20.9%.

Turning to `O=C1/C(=C/c2ccccc2)COc2ccc(O)cc21`, the growth in the assay on T-47D breast is 80.7%; with BT-549 breast it was 81.2%; in the assay with MDA-MB-435 melanoma, 68.4%; in the assay with SW-620 colon, 53.1%; in the assay on MCF7 breast, 23.7%; in the assay on HCT-116 colon, 51.9%. Further, the growth in the assay with KM12 colon is 41.4%.

`COC(=O)[C@H](C)NC(=O)[C@@H]1CCCN1C(=O)CNC(=O)[C@H](C)N`: the growth in the assay on T-47D breast was 97.6%; with BT-549 breast it was 109%; in the assay on MDA-MB-435 melanoma, 102%; in the assay with SW-620 colon, 105%; with HCT-116 colon, 99.6%; with HCC-2998 colon, 106%. Moreover, the growth in the assay on KM12 colon was 104%.

Consider `O=C(/C=C/c1ccc(Cl)cc1)c1ccc(Nc2ccnc3cc(Cl)ccc23)cc1`, for which the growth with T-47D breast was 96.4%; in the assay with BT-549 breast, 145%; with MDA-MB-435 melanoma, 64.8%; in the assay on SW-620 colon it was 60.7%; with HCT-116 colon it was 16.9%; with HCC-2998 colon, 88.1%. Moreover, the growth with KM12 colon was 50%.

For `Cc1ccc(S(=O)(=O)c2nc(-c3ccccc3)oc2S(C)=O)cc1` (stereo not given), the growth in the assay on T-47D breast was -49% (active); in the assay on BT-549 breast, 27.5%; with MDA-MB-435 melanoma it was 37%; in the assay with SW-620 colon it was -55.4% (active); with HCT-116 colon it was -20.3% (active); in the assay on KM12 colon, 49.8%.

With `O=C1c2cccnc2C(=O)c2c1c(C(=O)OCCCN1CCOCC1)c1ccccn21`, the growth in the assay with T-47D breast was 4.62% (active); in the assay with BT-549 breast it was -38.7% (active); with MDA-MB-435 melanoma, -32.4% (active); in the assay with SW-620 colon, -39.3% (active); in the assay on HCT-116 colon it was -49.6% (active); in the assay on HCC-2998 colon, 7.61% (active). The growth with KM12 colon is 15.7%.
